Measured values as given in PubChem BioAssay AID743326 (National Center for Advancing Translational Sciences (NCATS), 2014).
Active and inactive are the calls of the source. Where a call stands in place of a potency, no number is given. The call rests on the fitted dose curve. Square brackets hold non-standard residues; d marks the D form. Peptide text beside a SMILES is read from it. Orn = NCCC[C@H](N)C(=O)O

Experiment: qHTS profiling of Chloroquine Analogs as inhibitors of Plasmodium falciparum (DD2) proliferation
Conditions: Potency: Plasmodium falciparum Dd2 proliferation inhibition; series mostly up to 28.7 µM
Excerpt: Plasmodium falciparum is a virulent malarial parasite that kills 1-2 million people worldwide each year. Transmitted by mosquitoes, the sporozoite form of the parasite enters the blood stream to infect hepatocytes, where they become merozoites that infect red blood cells (erythrocytes). Within erythrocytes, merozoites begin a […] cycle of growth and division, after which the parasite is released to infect new red blood cells. Gametocytes, which form within erythrocytes as well, circulate in the bloodstream and are ingested by the mosquito, thereby completing the life cycle. To profile malarial isolates for differential chemical responses and to identify inhibitors of malarial growth, an assay that measures P. falciparum growth and replication within erythrocytes was employed. This assay uses a DNA binding fluorescent dye (SYBR Green) to detect parasite DNA following cell lysis. Because mature erythrocytes lack DNA, only Plasmodium-derived DNA is detected.
The SYBR Green viability assay was adapted from a method described previously (Plouffe et al., 2008). For screening 3 ul culture medium was dispensed into 1536 well black clear bottom plates (Aurora Biotechnologies) using a Multidrop Combi (Thermo Fisher Scientific Inc.), 23 nL compounds in DMSO were added by a pin tool (Kalypsys), and 5 ul of erythrocytes infected with P. falciparum (0.3% parasitemia, 2.5% hematocrit final concentration) were added. The plates were incubated at 37 C in a humidified incubator in 5% CO2 for 72 h, and 2 ul lysis buffer (20 mM Tris HCl, 10 mM EDTA, 0.16% saponin, 1.6% triton X, 10X SYBR Green I supplied as 10,000X […] by Invitrogen) was added to each well. The plates were mixed for 25 sec with gentle shaking and incubated overnight at room temperature in the dark. The following morning, fluorescence intensity at 485(14) nm excitation and 535(25) nm emission wavelengths was measured on an EnVision (Perkin Elmer) plate reader. Plate reads were normalized relative to the control inhibitor (0.29 uM artemisinin) and vehicle (DMSO) wells present on each plate and then corrected by an algorithm using vehicle-only control plates at the beginning and end of the compound plate stack.

Row | Structure (SMILES) | Potency
1 | CNCCC(Oc1ccccc1OC)c1ccccc1 (configuration not stated) | inactive
2 | CCOc1ccc(F)cc1C1(O)C(N)=Nc2ccc(Cl)cc21 (configuration not stated) | 66.8 nM (active)
3 | O=C1C(=O)c2ccccc2C(O)=C1C1CCC(c2ccc(Cl)cc2)CC1 (configuration not stated) | inactive
4 | CCCCN(CCCC)CC(O)c1cc(Cl)cc2c1-c1ccc(Cl)cc1C2=Cc1ccc(Cl)cc1 (configuration not stated) | inactive
5 | Oc1cc(Cl)ccc1Oc1ccc(Cl)cc1Cl | 3350 nM (active)
6 | O=C(O)c1cn(C2CC2)c2cc(N3CCNCC3)c(F)cc2c1=O | inactive
7 | Cc1nc2c(C#N)cccc2n1-c1ccc(C(=O)NC2CC2)s1 | inactive
8 | CCN(CC)CCCC(C)Nc1ccnc2cc(Cl)ccc12 (configuration not stated) | inactive
9 | C[C@H]1c2cccc(O)c2C(O)=C2C(=O)[C@]3(O)C(O)=C(C(N)=O)C(=O)[C@@H](N(C)C)[C@@H]3[C@@H](O)[C@@H]21 | inactive
10 | COc1ccc(CCN(C)CCCC(C#N)(c2ccc(OC)c(OC)c2)C(C)C)cc1OC (configuration not stated) | inactive
11 | CC[C@@H](C)[C@H]1O[C@]2(CC[C@H]1C)C[C@@H]1C[C@@H](CC=C(C)[C@@H](O[C@H]3C[C@H](OC)[C@@H](O[C@H]4C[C@H](OC)[C@@H](O)[C@H](C)O4)[C@H](C)O3)[C@@H](C)C=CC=C3CO[C@@H]4[C@H](O)C(C)=C[C@@H](C(=O)O1)[C@]34O)O2 | inactive
12 | CC(CNC1CCCCC1)OC(=O)c1ccccc1 (configuration not stated) | inactive
13 | CN1CCN(CCCN2c3ccccc3Sc3ccc(S(=O)(=O)N(C)C)cc32)CC1 | 1140 nM (active)
14 | COCC(=O)O[C@]1(CCN(C)CCCc2nc3ccccc3[nH]2)CCc2cc(F)ccc2[C@@H]1C(C)C | inactive
15 | CC[C@H]1OC(=O)[C@H](C)[C@@H](O[C@H]2C[C@@](C)(OC)[C@@H](O)[C@H](C)O2)[C@H](C)[C@@H](O[C@@H]2O[C@H](C)C[C@H](N(C)C)[C@@H]2O)[C@](C)(O)C[C@@H](C)CN(C)[C@H](C)[C@@H](O)[C@]1(C)O | inactive
16 | C[C@H](N)CN1CCc2ccc(Br)cc21 | 1880 nM (active)
17 | CC(C)(C)c1cc(O)c(CN)c(C(C)(C)C)c1 | inactive
18 | Cc1cccc(C)c1OCC(N)C(C)C (configuration not stated) | 5950 nM (active)
19 | CCCC(=O)O[C@]1(C(=O)CCl)[C@H](C)C[C@@H]2[C@H]3CCC4=CC(=O)C=C[C@]4(C)[C@@]3(F)C(=O)C[C@@]21C | inactive

Row | Structure (SMILES) | Potency
20 | C=Cc1c(C)c2cc3nc(cc4[nH]c(cc5nc(cc1[nH]2)C(C)=C5CCC(=O)OC)c(CCC(=O)O)c4C)[C@@]1(C)C3=CC=C(C(=O)OC)[C@H]1C(=O)OC | 359 nM (active)
21 | COc1ncnc(NS(=O)(=O)c2ccc(N)cc2)c1OC | 1880 nM (active)
22 | C=CC(C)=C[C@@]1(C)SC(=O)C(C)=C1O | inactive
23 | CNC(=O)c1cc(Oc2ccc(NC(=O)Nc3ccc(Cl)c(C(F)(F)F)c3)cc2)ccn1 | inactive
24 | CCOc1ccccc1O[C@H](c1ccccc1)[C@H]1CNCCO1 | inactive
25 | C#C[C@]1(O)CC[C@@H]2[C@H]3CCC4=CC(=O)CC[C@H]4[C@H]3C(=C)C[C@@]21CC | inactive
26 | CNCCCCOc1ccccc1Cc1ccccc1 | inactive
27 | CN(C)CCOC(c1ccccc1)c1ccccc1 | 1500 nM (active)
28 | CC1=CC(=O)c2ccccc2C1=O | inactive
29 | NC(=NCc1ccccc1)NC(=O)c1nc(Cl)c(N)nc1N | inactive
30 | CCCC[C@@H]1C[C@@H](C(=O)NC([C@H](C)Cl)[C@H]2O[C@H](S)[C@H](O)[C@@H](O)[C@@H]2O)N(C)C1 (some centres not stated) | inactive
31 | CO[C@H]1O[C@@H]2O[C@@]3(C)CC[C@@H]4[C@@H](C)CC[C@@H]([C@H]1C)[C@@]24OO3 | inactive
32 | CN([C@@H](Cc1ccc(OS(=O)(=O)c2cccc3cnccc23)cc1)C(=O)N1CCN(c2ccccc2)CC1)S(=O)(=O)c1cccc2cnccc12 | inactive
33 | C[C@H]1Cc2c([nH]c3cc(Cl)c(F)cc23)[C@@]2(N1)C(=O)Nc1ccc(Cl)cc12 | inactive
34 | CC(C)C[C@@H]1NC(=O)[C@H](CCCN)NC(=O)[C@H](C(C)C)NC(=O)[C@@H]2CCCN2C(=O)[C@@H](Cc2ccccc2)NC(=O)[C@H](CC(C)C)NC(=O)[C@H](CCCN)NC(=O)[C@H](C(C)C)NC(=O)[C@@H]2CCCN2C(=O)[C@@H](Cc2ccccc2)NC1=O (cyclo(V[Orn]L[dF]PV[Orn]L[dF]P)) | 0.7 nM (active)
35 | CCCCN(CCCC)CCC(O)c1cc2c(Cl)cc(Cl)cc2c2cc(C(F)(F)F)ccc12 (configuration not stated) | inactive
36 | COc1cccc(CCc2ccccc2OCC(CN(C)C)OC(=O)CCC(=O)O)c1 (configuration not stated) | 943 nM (active)
37 | CC(=O)O[C@@]12CO[C@@H]1C[C@H](O)[C@@]1(C)C(=O)[C@H](O)C3=C(C)[C@@H](OC(=O)[C@H](O)[C@@H](NC(=O)OC(C)(C)C)c4ccccc4)C[C@@](O)([C@@H](OC(=O)c4ccccc4)[C@H]21)C3(C)C | inactive
